Screening results: PubChem, National Center for Advancing Translational Sciences (NCATS)
RORgamma inh: ROR gamma (mouse) transcription inhibition; P51450; Drosophila S2 Gal4-RORgamma UAS-luciferase reporter, 20 h; Potency, µM (doses to about 53.6 µM), inactives show at the highest dose activity change, negative = inhibition, actives largely listed as inhibitors; 5.4% of 310,000 active; note: % is set by controls: 0 for no effect and ±100 for the full control effect; nearly all actives have a fitted effect of over 60% in size
Target sequence (P51450 whole entry, looked up, the tested form may be a part): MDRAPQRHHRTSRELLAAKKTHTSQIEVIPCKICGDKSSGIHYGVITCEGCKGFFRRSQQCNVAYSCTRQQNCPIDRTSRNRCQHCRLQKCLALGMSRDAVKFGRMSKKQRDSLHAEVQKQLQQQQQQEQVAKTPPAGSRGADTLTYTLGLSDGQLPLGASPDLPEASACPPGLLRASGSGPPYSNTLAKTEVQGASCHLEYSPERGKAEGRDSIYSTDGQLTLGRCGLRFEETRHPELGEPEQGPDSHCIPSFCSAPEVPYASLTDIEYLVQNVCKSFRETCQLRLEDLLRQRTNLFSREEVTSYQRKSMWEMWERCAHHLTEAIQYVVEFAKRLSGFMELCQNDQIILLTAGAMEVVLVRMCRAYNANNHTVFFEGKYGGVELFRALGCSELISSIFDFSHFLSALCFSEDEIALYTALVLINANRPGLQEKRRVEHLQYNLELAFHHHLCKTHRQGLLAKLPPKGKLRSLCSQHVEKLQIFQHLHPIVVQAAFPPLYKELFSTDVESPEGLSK
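Compounds are pin-transferred onto Drosophila Schneider cells expressing a copper-inducible Gal4–ROR gamma transactivation domain fusion. After 1 hr, copper sulfate is added to 700 uM final; luciferase is read 20 hr later.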
ATXN viability: reduces viability in counter-screen for ATXN expression inhibitors | S2 cells (HEK-293 line with an ATXN2-luciferase reporter) viability, CellTiter-Fluor protease fluorescence, 24 h | Potency, µM (titrated, usually from 56.7 µM), most hits filed as cytotoxic | 0.49% of 400,000 active | AID 651635; note: nearly all actives have a fitted effect of over 40% in size
TGFb SMAD3 inh: blocks TGF-b signaling. HepG2 CAGA-GFP TGF-b/SMAD3 reporter, GFP fluorescence, 18 h; TGF-beta stimulated, 500 pg/mL final. Potency, µM (top dose mostly 46.1 µM), inactives show at the highest dose activity, negative = inhibition, actives largely listed as inhibitors. 1.2% of 410,000 active; note: % is set by controls: 0 for no effect and ±100 for the full control effect; nearly all actives have a fitted effect of over 65% in size
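First, reporter cells (HEPG2 CAGA-GFP) rested 2 h at 37 degrees C. Next, compounds were pinned in and TGF-beta added to 500 pg/mL final. After 18 h, GFP was imaged per cell and summed per well.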
ATXN2 expr inh: ATXN2 expression inhibition | Potency, µM (titrated, usually from 57 µM), without a hit: top-dose activity change, negative = inhibition, usual class: inhibitors | HEK-293 ATXN2-luciferase reporter, luminescence, 24 h | 0.72% of 360,000 active; note: % is set by controls: 0 for no effect and ±100 for the full control effect; nearly all actives have a fitted effect of over 55% in size
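qHTS (up to 57 uM final) was run with 24 h compound exposure of reporter cells at 37 °C. Each well was multiplexed: SteadyGlo luminescence measured ATXN2-luciferase expression after a fluorogenic Gly-Phe-AFC viability readout (25 uM final).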
VP16 counter: inhibits Gal4-VP16 luciferase reporter, ROR gamma counter-screen. Drosophila S2 Gal4-VP16 UAS-luciferase, luminescence, 20 h. Potency, µM (doses to about 53.6 µM), for inactives: at the highest dose activity, negative = inhibition, actives largely listed as inhibitors. 3.5% of 310,000 active. AID 2546;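 note: Gal4-VP16 expression switched on by copper sulfate through the metallothionein promoter; % is set by controls: 0 for no effect and ±100 for the full control effect; nearly all actives have a fitted effect of over 50% in size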
HepG2 tox: kills HepG2 cells in TGF-b inhibitor counter-screen; AID 588856; 0.76% of 410,000 active; Potency, µM (series often up to 46.1 µM), inactives show top-dose activity change, negative = cytotoxicity, actives largely listed as cytotoxic; HepG2 CAGA-GFP viability, ATP luminescence, 18 h
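CellTiter-Glo luminescence gave cytotoxicity after 18 hours at 37 degrees C. The cells were HepG2 CAGA-GFP in 1% FBS DMEM, stimulated with 500 pg/mL TGF-beta after compound addition. %Activity was normalised to no-cell wells (complete cell-killing) and DMSO (no toxicity), and curves were fitted and classified.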
Starred values were filed as active, the others as inactive; i = inactive; u = inconclusive; x = not tested or not shown; [ ] = another dose, or the depositor's remark. This is a sample that favours compounds with a hit; in the whole collection about 6.1% have one here. Calls come from the whole dose curve; as a rule, active = well fitted curve in the direction sought with a large enough effect; inconclusive = small, poorly fitted or top-dose-only effect, or another doubt; inactive = no such curve, though single readings can be large; an effect the other way counts as inactive or inconclusive. Potency is the fitted concentration of half-maximal effect.

SMILES	RORgamma inh	ATXN viability	TGFb SMAD3 inh	ATXN2 expr inh	VP16 counter	HepG2 tox
COc1ccc(OC)c(Nc2nc(NCc3ccco3)c3ccccc3n2)c1	3.9%[1.91 µM]	x	u	31.6µM*	u	-52.7%
COc1ccccc1-c1nnc(NC(=O)c2ccc(S(=O)(=O)N(C)Cc3ccccc3)cc2)o1	0.316µM*	u	-1.2%	u	0.0028µM*	-23.6%
CCOC(=O)c1c(NC(=O)C2c3ccccc3Oc3ccccc32)sc(C)c1C	x	i	-11.8%	4.6%	x	-2.8%
O=C(N/N=C/c1ccc[nH]1)c1cccnc1	u	i	9.3%	-6.5%	-9.9%	-28.9%
O=C(Nc1ccccc1N1CCCC1)c1cccc(F)c1	x	i	2.4%	1.2%	x	-1.3%
COc1ccccc1NC(=O)C1=C(C)Nc2nc(SCC(=O)c3ccc(C)cc3)nn2C1c1ccc(F)cc1 (stereo not given)	x	i	1.0%	7.6%	x	1.0%
COc1ccc(NC(=S)N2CCN(C/C=C/c3ccccc3)CC2)cc1	u	i	-16.2%	-34.1%	u	-11.9%
C[C@@H](Oc1ccc2[nH]nc(C=Cc3cnn(CCO)c3)c2c1)c1c(Cl)cncc1Cl	x	x	x	21.7µM*	x	x
CC(=NNC(=O)c1ccncc1)c1cccc(Br)c1	x	i	10.0%	16.8%	x	10.8%
Cc1nc(-c2ccc(S(=O)(=O)N(Cc3ccccc3)C(C)C)cc2)co1	x	i	-15.3%	-17.7%	x	-28.9%
CO[C@H]1[C@H](NC(=O)c2ccncc2)c2ccccc2C12CCN(C(=O)c1ccoc1)CC2	x	i	x	x	x	x
COc1ccc(C2NC(=O)N(C)C3=C2C(=O)N(c2ccc(C)cc2)C3)cc1 (stereo not given)	x	i	-1.9%	1.3%	x	-1.5%
CCN1C/C(=C/c2ccc(OC)c(O)c2)C(=O)/C(=C/c2ccc(OC)c(O)c2)C1	6.31µM*	u	u	x	u	-2.5%
CC(C)C(C(=O)Nc1nccs1)N1C(=O)c2ccccc2C1=O (stereo not given)	-9.9%	i	0.0%	0.2%	-3.3%	6.31µM*
COc1ccc2cc(C(=O)C3CCCN(Cc4cccc(C)n4)C3)ccc2c1 (stereo not given)	2µM*	i	u	-12.6%	12.6µM*	-29.7%
C=C1C=C(C)n2ncc(C(=O)N(CCc3ccccc3)Cc3ccccc3)c2N1	x	x	u	x	x	-51.0%
Cn1c(=O)n(-c2ccc(Br)cc2F)c(=O)c2sc3ccccc3c21	x	i	-6.4%	7.6%	x	3.4%
O=[N+]([O-])c1cccc2ccc(/C=C/c3ccc(Cl)cc3)nc12	-9.9%	i	-20.6%	35.5%	-10.8%	-25.0%
C=CCn1c(=S)[nH]c2scc(-c3cccs3)c2c1=O	0.631µM*	i	u	-10.8%	0.794µM*	-55.9%
Cc1ccc(-c2nc3cnccn3c2Nc2c(C)cccc2C)o1	11.2µM*	x	u	-31.5%	-10.6%	-24.1%
O=C(CN(c1cccc(C(F)(F)F)c1)S(=O)(=O)c1ccc(Cl)c([N+](=O)[O-])c1)NCc1ccc(F)cc1	-31.3%	31.6µM*	u	u	u	-47.2%
COc1ccc(-c2nsc3c(N4CCCCC4)ncnc23)cc1	1.12µM*	i	-1.4%	u	u	-14.9%
Cc1cc(SC#N)cc(C)c1NC(=O)CCl	3.55µM*	u	u	-9.0%	5.01µM*	11.2µM*
CCc1cccc(C)c1NC(=O)C(C)Sc1nc2c(c(=O)[nH]1)CCCC2 (stereo not given)	x	i	3.2%	0.5%	x	-6.2%
